Columns and labels:
Format in all cases: functional
[1] = molecular target: Solute carrier family 2, facilitated glucose transporter member 1 (Homo sapiens) (UniProt P11166); experiment: ST_JUDE_LEISH: Cytotoxicity at 2uM final concentration against transgenic Leishmania Mexicana promastigotes LmGLUT1 that are glucose transport deficient and complemented with the human glucose transporter GLUT1. Activity is measured by DNA content using SYBR green in vitro
[2] = molecular target: Hexose transporter 1 (Plasmodium falciparum) (UniProt O97467); experiment: ST_JUDE_LEISH: Cytotoxicity at 2uM final concentration against transgenic Leishmania Mexicana promastigotes LmPfHT that are glucose transport deficient and complemented with the Plasmodium falciparum hexose transporter. Activity is measured by DNA content using SYBR green in vitro
[3] = molecular target: Glucose transporter (Leishmania mexicana) (UniProt O61059); experiment: ST_JUDE_LEISH: Cytotoxicity at 2uM final concentration against transgenic Leishmania Mexicana promastigotes LmGT2 that are glucose transport deficient and complemented with the L. Mexicana glucose transporter 2. Activity is measured by DNA content using SYBR green in vitro

Sequence of Solute carrier family 2, facilitated glucose transporter member 1 (Homo sapiens) (P11166 whole entry): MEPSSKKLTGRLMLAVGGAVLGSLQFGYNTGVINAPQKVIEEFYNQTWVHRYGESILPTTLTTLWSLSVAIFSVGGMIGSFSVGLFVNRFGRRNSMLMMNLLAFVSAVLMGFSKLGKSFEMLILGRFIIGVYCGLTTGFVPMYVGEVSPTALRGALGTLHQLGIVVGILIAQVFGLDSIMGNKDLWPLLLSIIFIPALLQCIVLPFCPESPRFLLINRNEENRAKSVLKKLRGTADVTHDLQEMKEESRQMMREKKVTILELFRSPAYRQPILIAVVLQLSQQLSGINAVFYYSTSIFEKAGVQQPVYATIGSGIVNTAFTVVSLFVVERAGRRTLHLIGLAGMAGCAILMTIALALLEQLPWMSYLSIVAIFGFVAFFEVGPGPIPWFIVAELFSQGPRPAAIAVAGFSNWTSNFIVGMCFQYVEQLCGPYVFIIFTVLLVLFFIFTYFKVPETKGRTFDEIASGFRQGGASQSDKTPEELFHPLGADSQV

Row | Compound | inhibition [1] [%] | inhibition [2] [%] | inhibition [3] [%]
1 | O=C(Nc1ccc2c(c1)OCO2)NC1CCN(c2ccnc(Nc3ccc(F)cc3)n2)C1 (centres undefined) | 0.34 | 6.37 | 3.79
2 | CN(C)Cc1ccc(-c2ccc3ccnc(N)c3c2)cc1 | 3.2 | 4.43 | 1.95
3 | CO/C(=C\C=C\c1cc2cc(Cl)c(Cl)cc2[nH]1)C(=O)NCCCN1CCN(c2cccc(Cl)c2)CC1 | -1.14 | -0.72 | -1.82
4 | COc1ccc(O)c(-c2sc(N=C(N)N)nc2-c2ccccc2)c1 | 1.77 | 2.67 | 3.42
5 | COc1cccc(-c2ccc(C(=O)NCC3CCCN(Cc4cccc(C(F)(F)F)c4)C3)s2)c1 (centres undefined) | 2.94 | -4.36 | 5.79
6 | N#Cc1cccc(Nc2nccc(NCC(O)c3cccc(C(F)(F)F)c3)n2)c1 (centres undefined) | 4.68 | 3.25 | -3.38
7 | CN(C)C(CNC(=O)c1cc(-c2ccncc2)c(-c2ccc(NC(=O)Nc3ccccc3)cc2)o1)c1ccccc1 (centres undefined) | -0.56 | -0.15 | -0.82
8 | Cc1cccc2nc(-c3cccc(-c4ccc(C(=O)NCCc5ccc(O)c(=O)[nH]5)cc4)c3)[nH]c12 | 2.16 | 1.89 | 2.33
9 | O=C(/C=C/c1ccc(Cl)c(Cl)c1)NCCCCCCN1CCCN(C(=O)Nc2ccc(F)c(Cl)c2)CC1 | 3.61 | 2.44 | 2.6
10 | NS(=O)(=O)c1ccc(CNc2ccc3ncc(-c4ccc(Cl)cc4)n3n2)cc1 | -0.09 | 0.08 | -0.35
11 | O=C(c1ccccc1)N1COCC(CCN2CCC(N3CCCC3)CC2)(c2ccc(Cl)c(Cl)c2)C1 (centres undefined) | 2.71 | -0.49 | 2.59
12 | Nc1c2ccccc2nc2ccc(-c3ccccc3)cc12 | 18.4 | 14.6 | 13.1
13 | CC(C)C[C@H](Nc1ccnc(NCC2CCCCC2)n1)C(=O)NCCOc1ccccc1 | 2.57 | 3.02 | 2.47
14 | N=C(N)Nc1ccc(CCc2ccc(NC(=N)N)cc2)cc1 | 4.14 | 4.16 | 2.91
15 | COc1ccc(CNCCCCCCNCc2ccc(OC)c3ccccc23)c2ccccc12 | 59.7 | 97.2 | 103
16 | CN(C)CCCc1cc(NC(=O)Nc2cccc(Cl)c2Cl)ccc1I | 1.65 | 5.95 | 3.83
17 | COC(=O)c1cccc(CNCc2ccc(-c3ccc(-c4nc5cc(C(F)(F)F)ccc5[nH]4)s3)cc2)c1 | 1.72 | 2.29 | 0.84
18 | Cc1cccc2nc(-c3ccc(-c4cccc(NC(=O)C(C)CN5CCN(C)CC5)c4)s3)[nH]c12 (centres undefined) | 11.7 | 10.8 | 10.3
19 | O=[N+]([O-])c1cccc(NC(=S)N2CCCN(Cc3ccc(Cl)cc3Cl)CC2)c1 | 2.36 | 3.32 | 3.01
20 | O=C(/C=C/c1ccc(Cl)c(Cl)c1)N1CCC(CN2CCC(c3c[nH]c4ccncc34)CC2)CC1 | 4.66 | 5.47 | 5.44
21 | COC(=O)c1noc(C)c1I | 0.86 | 0.08 | 0.59
22 | C=CCc1cc(Cc2cnc(N)nc2N)c2ccc(C)nc2c1O | 2.17 | 1.88 | 0.24
23 | COc1cc(C2NCC3(CCOCC3)c3cc4c(cc32)OCCO4)cc(OC)c1OC (centres undefined) | 10.2 | 6.69 | 7.63
24 | COc1ccccc1CN1CCC(CNC(=O)c2cc(-c3cccc(C(F)(F)F)c3)cs2)C1 (centres undefined) | 0.96 | 1.45 | 1.94
25 | COc1ccc(C(=O)Nc2ccc3oc(-c4ccc(C(F)(F)F)cc4)cc3c2)cc1CCCN(C)C | 1.78 | 2.26 | 0.34

Row | Compound | inhibition [1] [%] | inhibition [2] [%] | inhibition [3] [%]
26 | CCCn1c(Sc2ccc(C#N)c([N+](=O)[O-])c2)nnc1-c1ccc(Cl)cc1 | 2.12 | 3.28 | 2.23
27 | CN(C)c1cc(NN=Cc2cc(Cl)ccc2O)nc(N(C)C)n1 | 4.76 | 4.94 | 2.54
28 | Oc1ccc(CCNc2nc(NCc3cccc(-c4cc(C(F)(F)F)ccc4Cl)c3)nc(N3CCNCC3)n2)cc1 | 2.86 | 1.88 | 2.82
29 | CCNc1cc(C(=O)N[C@@H](Cc2ccccc2)[C@H](O)CNCc2cc(OC)cc(OC)c2)cc(N2CCCS2(=O)=O)c1 | 1.6 | 2.17 | -0.47
30 | O=C(NCC(CCCN1CCC(c2c[nH]c3ccccc23)CC1)c1ccccc1)Nc1ccc(Cl)c(Cl)c1 (centres undefined) | 4.09 | 2.82 | 2.69
31 | Cc1cccc2nc(-c3ccc(-c4ccc(CN5CCCC(N)C5)cc4)cc3)[nH]c12 (centres undefined) | 8.17 | 11 | 2.6
32 | CN(CCCCNC(=O)c1ccc(-c2ccccc2)cc1)C1CCc2c(O)cccc2C1 (centres undefined) | 2.79 | 2.13 | 1.18
33 | CC(C)CCN1CCC(Oc2ccc(NC(=O)c3ccsc3)cc2Cl)CC1 | -0.7 | 1.67 | 1.45
34 | CCCCCCCCCCS(=O)(=O)N[C@H](COCc1cccc(Oc2ccccc2)c1)COP(=O)(O)OC | 0.47 | 0.77 | -1.2
35 | N#Cc1ccc(N[C@@H](CC2CCCCC2)C(=O)NCc2cc(Cl)cc(Cl)c2)c2ccccc12 | 2.42 | 5.09 | 4.82
36 | Cc1ccc(CNC(=O)c2cc3c(=O)n4cccc(C)c4nc3n(CCN3CCOCC3)c2=N)cc1 | -0.35 | 1 | 1.48
37 | Cc1cccc2nc(-c3cccc(-c4ccc(NC(=O)C(C)CN5CCN(C)CC5)cc4)c3)[nH]c12 (centres undefined) | 1.5 | 0.53 | 3.85
38 | O=C(CNC1=NCCN1)Nc1ccc(NC(=O)Nc2ccc(NC(=O)CNC3=NCCN3)cc2)cc1 | 3.51 | 4.85 | 0.21
39 | COc1ccc(-c2ccc(NC(=O)c3cccc(C#N)c3)cc2)cc1CN1CCN(C)CC1 | 4.33 | 6.51 | 1.6
40 | O=C(Nc1cccc(C(F)(F)F)c1)c1ccc(S(=O)(=O)NC2CCN(CC3CCCCC3)CC2)cc1 | 1.83 | 1.62 | 5.57
41 | N=C(N)Nc1ccc(Cc2ccc(NC(=N)N)cc2)cc1 | -0.68 | -0.57 | 0.58
42 | CC(C)CNC(=O)c1ccnc(-c2ccc(CNC3Cc4ccccc4C3)cc2)c1 | -0.85 | -0.27 | -1.63
43 | COc1ccc(Br)cc1/C=C/C(=O)Nc1ccc(C2CCN(C)CC2)cc1 | 3.58 | 3.16 | 4.19
44 | CCOC(=O)C1=C(C)NC2=C(C(=O)CCC2)C1c1cn(Cc2ccc(Cl)cc2Cl)nc1-c1ccccc1 (centres undefined) | 2.11 | -1.29 | 1.62
45 | Cc1noc(C)c1-c1ccc2c(Nc3ccccc3C(C)(C)C)c(C(=O)NC3CCCC3)cnc2c1 | 2.07 | 1.46 | -0.58
46 | N=c1c2c(n(Cc3cccc(Cl)c3)c3c1CCC3)CCCC2 | 40.7 | 49.2 | 20.4
47 | O=C(Nc1cc(Cl)ccc1Cl)N[C@H]1CCN(CCCCCNC(=O)C2CC2c2ccc(Cl)c(Cl)c2)C1 (some centres undefined) | 1.43 | 1.2 | 4.46
48 | Cc1cccc2nc(-c3cccc(-c4ccc(NC(=O)CCc5c[nH]cn5)cc4)c3)[nH]c12 | 7.76 | 9.49 | 8.27
49 | Cc1ccc(NC(=O)c2ccc(N3CCN(c4ccncc4)CC3)cn2)cc1F | 109 | 95.4 | 102
50 | CN1CCN(CC(=O)Nc2cccc(-c3ccc(-c4nc5cc(C(F)(F)F)ccc5[nH]4)s3)c2)CC1 | 1.78 | 2.7 | 4.37

Row | Compound | inhibition [1] [%] | inhibition [2] [%] | inhibition [3] [%]
51 | CCC(CC)CN1C(=O)C(c2ccccc2)(c2ccccc2)N=C1N | 6.55 | 5.61 | 6.88
52 | N#Cc1cccc(CN2CCCN(Cc3cccc(C(=O)Nc4ccc(Cl)cc4)c3)CC2)c1 | 0.81 | 0.19 | 0.64
53 | COc1ccc2cc(-c3nc(-c4c(Cl)cccc4Cl)[nH]c3-c3ccnc(NCCCN4CCN(C)CC4)c3)ccc2c1 | -1.11 | -1.01 | -5.14
54 | CCCCCCN1CCC(NCc2ccc(OCCN3CCCC3)cc2)CC1 | -1.34 | -0.02 | -0.15
55 | Cc1cc(-c2cccc3c(C(=O)N4CCc5cc6nccc(N7CCCN(C)CC7)c6cc54)cccc23)cc(C)n1 | -0.39 | 1.02 | 1.14
56 | Cc1ccc(CN2CCCN(Cc3cccc(NC(=O)c4ccc(-c5ccccc5)cc4)c3)CC2)cc1C | 3.45 | 2.98 | 2.82
57 | O=C(c1cc(-c2cccs2)n[nH]1)N1CCN(S(=O)(=O)c2ccc(Cl)cc2)CC1 | 2.31 | 2.77 | 1.76
58 | C[C@@H](CC1CCCCC1)OC(=O)N(C)[C@@H]1CCN(C#N)C1 | 14.6 | 10.3 | 10.5
59 | Nc1ncnc2c1ncn2C(CO)Cc1ccc(O)cc1 (centres undefined) | 9.32 | 6.45 | 8.36
60 | COc1ccc2nccc(NC(=O)N3CCC(NCCOc4cc(F)cc(F)c4)CC3)c2n1 | 8.02 | 12.1 | -0.77
61 | CCOc1ccc2nc3cc(N)ccc3c(N)c2c1 | 1.58 | 3.26 | 1.19
62 | CCCCCCCCOc1c(OCC)cc(Cc2cnc(N)nc2N)cc1OCC | 13.7 | 7.75 | 2.94
63 | NC(=O)c1cccc(Nc2nccc(Nc3ccc(Oc4c(Cl)cccc4Cl)c(Cl)c3)n2)c1 | 9.27 | 9.62 | 2.92
64 | Cc1noc(C)c1-c1cccc(CNCc2ccc(-c3ccc(-c4nc5cc(F)ccc5[nH]4)s3)cc2)c1 | 11.2 | 10.3 | 10.2
65 | COc1ccc2nccc([C@@H](O)CN3CCC(CO)(NCc4cc5ccccc5o4)CC3)c2c1 | 7.99 | 13.3 | 1.76
66 | CCC(CSC1CCCCC1)N(C)CCN(C)C(CC)CSC1CCCCC1 (centres undefined) | 7.39 | 36.7 | 4.54
67 | Cc1ccc(OCCCCONC(=O)c2ccccc2)cc1 | 0.84 | -1.51 | -0.14
68 | O=C(Nc1ccc(Cl)cc1)c1cccc(CN2CCCN(Cc3cccc(O)c3)CC2)c1 | -0.2 | -0.04 | 0.01
69 | CN(C)Cc1c(O)ccc2oc(Cc3ccccc3)cc12 | -1.64 | -1.55 | -0.96
70 | O=C(NC(=S)NCc1ccncc1)c1ccccc1 | 2.06 | -1.93 | 1.6
71 | CC(C)Cn1c(N)cc(=O)n(C)c1=O | 3.76 | 3.45 | 3.72
72 | Cc1cccc2nc(-c3ccc(-c4cccc(NC(=O)c5cnn6cccnc56)c4)cc3)[nH]c12 | 15.4 | 11.7 | 8.93
73 | CCOC(=O)c1ccc(N=C2SC(=Cc3cc(Br)ccc3O)C(=O)N2C)cc1 | 3.33 | 1.81 | 3.81
